High-throughput results from PubChem BioAssay.
TDP1 block = blocks human tyrosyl-DNA phosphodiesterase 1; Q9NUW8; recombinant TDP1, AlphaScreen DNA substrate cleavage; 350,000 tested, 0.28% active; Potency, µM (top dose mostly 130 µM), for inactives: at the highest dose activity change, negative = inhibition, most hits filed as inhibitors; AID 485290; note: nearly all actives have a fitted effect of over 40% in size
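AlphaScreen read-out: signal falls as enzyme removes the 3' tyrosine-FITC from a 5'-biotinylated DNA oligo (15 nM, 5 min, RT). Enzyme was E. coli-made recombinant Tdp1 at 1 nM, exposed to compound for 15 min beforehand; beads 10 ug/ml, 10 min.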
APEX1 inh = APE1 (human) endonuclease inhibition. P27695. recombinant APE1, TAMRA/BHQ-2 abasic DNA cleavage fluorescence. Potency, µM (highest dose often 65.8 µM), without a hit: at the highest dose activity change, negative = inhibition, hits mostly inhibitors. 350,000 tested, 0.35% active;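 note: plate controls were vehicle for no effect and reference inhibitor for full effect; nearly all actives have a fitted effect of over 55% in size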
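Activity was derived from the fluorescence gain between first and third kinetic reads (60 s intervals, ex 525/em 598 nm) after 50 nM THF-abasic TAMRA/BHQ-2 duplex was added to 0.75 nM APE1 preincubated 15 min with compound.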
RECQ1 inh-1 = blocks DNA unwinding by human RECQ1 | RECQ1 DNA unwinding, red fluorescence kinetic read | Potency, µM (highest dose often 57.3 µM), for inactives: at the top dose activity, negative = inhibition, most hits filed as inhibitors | 240,000 tested, 0.54% active | AID 2549;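 note: plate controls were vehicle for no effect and no enzyme for full effect; nearly all actives have a fitted effect of over 30% in size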
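RECQ1T1 50 nM; forked duplex (20 bp + 30-nt ss tails) 200 nM, ATP 2 mM final; pH 8.0, 2 mM MgCl2, 2.5 ug/ml poly(dI-dC); 15 min compound preincubation; discontinuous kinetic read over 2 h at RT.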
GCN5L2 inh = inhibitors of human GCN5L2 histone acetyltransferase. Q92830. GCN5L2 HAT assay, ThioGlo1 CoA-SH fluorescence. Potency, µM (top dose mostly 58.9 µM), without a hit: top-dose activity change, negative = inhibition, most hits filed as inhibitors. 390,000 tested, 0.21% active. AID 504327
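qHTS, 1536-well. 20nM enzyme, pH 7.5 HEPES/EDTA/Tween-20 buffer; 15 min compound preinc., RT. Start: 75uM H3(1-25), 70uM AcCoA, 50uM ThioGlo1. Read Ex340/Em540 at t=0 (autofluorescence flag) and t=20 min.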
Lamin A splicing = changes lamin A minigene splicing in HeLa cells. HeLa LMNA splicing GFP/RFP minigene ratio, 48 h. Potency, µM (highest dose often 46.1 µM), for the others: top-dose ratio change, negative = inhibition, usual class: inhibitors. 200,000 tested, 0.01% active; active = well fitted inhibition curve with a large enough effect in the signal ratio, with a control signal flat, not every such curve was filed as active; inconclusive = small, poorly fitted or top-dose-only effect, or effect the other way, or a change in a side signal; the % refers to the signal ratio
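S3 HeLa stable clones carrying a lamin A-EGFP splicing minigene plus DsRed2 were seeded at 600 cells/well in Opti-MEM with 2% FBS, pin-dosed and incubated 48 h at 37°C. Acumen cytometry (488 nm) gave the GFP/RFP total-intensity ratio.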
BLM helicase inh = blocks DNA unwinding by human BLM helicase; recombinant BLM DNA unwinding, fluorescence dequenching; 350,000 tested, 0.2% active; AID 2528; Potency, µM (top dose mostly 56.1 µM), without a hit: at the top dose activity change, negative = inhibition, hits mostly inhibitors;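 note: plate controls were vehicle for no effect and no enzyme for full effect; nearly all actives have a fitted effect of over 35% in size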
RECQ1 inh conf = confirmation of human RECQ1 helicase inhibitors. shares compounds with RECQ1 inh-1. RECQ1 helicase DNA unwinding, fluorescence. Potency, µM (doses to about 229 µM), for the others: at the highest dose activity change, negative = inhibition, hits mostly inhibitors. 610 tested, 28% active; note: nearly all actives have a fitted effect of over 45% in size
RECQ1 ADP FP = counter-screen for RECQ1 inhibitors: ADP displacement; shares compounds with RECQ1 inh-1; ADP fluorescence polarization displacement counterscreen; Potency, µM (highest dose often 228 µM), for the others: at the top dose activity change, negative = inhibition, hits mostly inhibitors; 530 tested, 27% active; AID 2711; note: nearly all actives have a fitted effect of over 45% in size
RECQ1 inh-2 = blocks human RECQ1 DNA unwinding. 1,100 tested, 15% active. Potency, µM (titrated, usually from 119 µM), inactives show top-dose activity, negative = inhibition, most hits filed as inhibitors. recombinant RECQ1 DNA unwinding, red fluorescence. shares compounds with RECQ1 inh-1; note: nearly all actives have a fitted effect of over 50% in size
Numbers without * were called inactive; i = inactive; ? = inconclusive; · = not tested or not shown; [ ] = remark or other dose. In the library only some 0.9% were active in any assay of this set; here they are far more common. Unless noted, calls come from the whole dose curve; as a rule, active = well fitted curve in the direction sought with a large enough effect; inconclusive = small, poorly fitted or top-dose-only effect, or another doubt; inactive = no such curve, though single readings can be large; an effect the other way counts as inactive or inconclusive. Unless noted, % is set by controls: 0 for no effect and ±100 for the full control effect; potency is the fitted concentration of half-maximal effect.

SMILES	TDP1 block	APEX1 inh	RECQ1 inh-1	GCN5L2 inh	Lamin A splicing	BLM helicase inh	RECQ1 inh-2	others
O=C(Nc1ccc(-c2nc3ccc(NC(=O)c4cccs4)cc3[nH]2)cc1)c1cccs1	-9%	?	?	0%	8%	-5%	?
COC(=O)c1cccc(C(=O)Oc2cccc(Br)c2)n1	-1%	-1%	14µM*	11%	3%	0%	-5%	RECQ1 inh conf=11%[114 µM];RECQ1 ADP FP=28%[91.9 µM]
CSCC[C@H](NC(=O)[C@H](CC(C)C)N(C)C(=O)[C@@H]1CCCN1C(=O)[C@H](Cc1ccccc1)NC(=O)[C@H](Cc1ccccc1)NC(=O)CCC(C)N)C(=O)O (some centres not stated)	10%	20%	-13%	-7%	·	1%	·
Cn1cnc([N+](=O)[O-])c1Oc1cccc2ccccc12	4%	18%	5µM*	-4%	?	1%	-16%
CC(C)Nc1nc(C#N)nc(Nc2ccccc2)n1	6%	-1%	-13%	·	·	-14%	·
CCN(CC)S(=O)(=O)c1ccc(OC)c(NC(=O)/C=C/c2ccco2)c1	·	-10%	25µM*	-25%	·	-18%	-28%
ICCc1ccccc1	-4%	4%	1%	·	·	·	·
O=C1C=C(Nc2ccc(O)cc2)CC(c2ccco2)C1 (configuration not stated)	3%	-1%	6%	-5%	?	-2%	·
CCN(CC)C(=O)CSc1nc2ccc(NC(=O)CSc3nccn3C)cc2s1	3%	0%	20µM*	-16%	?	-12%	-13%	RECQ1 inh conf=?;RECQ1 ADP FP=?
COCCCN(C(=O)c1ccco1)c1nc(-c2cc(OC)ccc2OC)cs1	2%	-4%	-8%	-8%	7%	-7%	·
Cn1c2cc(Br)sc2c2cnn(Cc3ccc(F)cc3F)c(=O)c21	2%	-6%	·	3%	·	·	·
COc1ccc(/C=N/N(C)C2=NS(=O)(=O)c3ccccc32)cc1	·	-17%	·	-15%	·	-4%	·
COC(=O)c1c(NC(=O)c2ccccc2N(C)S(=O)(=O)c2ccccc2)sc2c1CCCC2	0%	1%	0%	-3%	?	-7%	·
COc1ccc(-c2ccc3nnc(-c4ccccc4OC)n3n2)cc1OC	·	54%	·	·	·	·	·
COC(=O)c1sccc1NC(=O)CC1C(=O)NCCN1C(=O)c1ccc(N(C)C)cc1 (configuration not stated)	-13%	?	-6%	-25%	·	2%	·
CCOC(=O)c1cc2c(=O)n3ccccc3nc2n(Cc2ccco2)c1=NC(=O)c1ccc(OC)cc1	-8%	-7%	?	-12%	-15%[9.22 µM]	?	-27%
Cc1cc2c(s1)c1cnn(Cc3cccc(F)c3F)c(=O)c1n2C	-4%	·	·	·	·	·	·
CCCCC(=O)O[C@]1(C(=O)CO)CCC2C3CCC4=CC(=O)CCC4(C)C3C(O)CC21C (some centres not stated)	·	·	·	2%	·	0%	·
N#CC1=C(N)Oc2ccc3ccc(O)cc3c2C1c1ccsc1 (configuration not stated)	3%	-10%	?	-8%	-9%	-3%	50µM*
